For part of these data: Measured potencies and affinities stand elsewhere. The source made the active and inactive calls.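 Rule for the calls, unless noted: active = hit in primary screen, with calcium signal over 5 SD above buffer well mean in both duplicates; inactive = the rest.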
Legend:
[1] = test system: TRPC4 beta (transient receptor potential cation channel C4), mouse; assay: activators of mouse TRPC4 channel, confirmation, cell-based, Fluo4 calcium, HEK293 TRPC4beta/mu-opioid, duplicates, 10 µM (AID 2426;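 active = fluorescence ratio normalized to control raised more than 50% in primary screen plus both repeat runs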;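 for activation: percent rise of integrated ratio over buffer wells lacking compound which define 0%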); conditions: Fluo4 calcium fluorescence, at 10 µM; active compounds read high
[2] = test system: transient receptor potential cation channel C4 beta (TRPC4), mouse; assay: activators of mouse TRPC4 channel, confirmation, cell-based, second round, Fluo4, HEK293 TRPC4beta/mu-opioid, 1 µM (AID 2461;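 active = primary screen active and over 50% activation in each of two duplicate runs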); conditions: Fluo4 calcium fluorescence, at 1 µM; active compounds read high
[3] = test system: TRPC4 (transient receptor potential cation channel C4 beta), mouse; assay: positive allosteric modulators of mouse TRPC4, confirmation, cell-based, second round, Fluo-4, HEK293 TRPC4beta/mu-opioid, 1 µM (AID 2554;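 active = primary screen hit whose fluorescence ratio, in both repeats, exceeds the weak agonist control mean by 3 SD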); conditions: DAMGO EC20, Fluo-4 calcium flux, at 1 µM; active compounds read high
[4] = test system: TRPC4 beta (transient receptor potential cation channel C4), mouse; assay: positive allosteric modulators of mouse TRPC4, confirmation, cell-based, Fluo-4, HEK293 TRPC4beta/mu-opioid (AID 2555;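 active = primary screen hit whose calcium fluorescence ratio, in both repeats, exceeds the weak agonist control mean by 3 SD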); conditions: DAMGO EC20, Fluo-4 calcium flux, at 10 µM; active compounds read high
[5] = biological target: Short transient receptor potential channel 4 (Mus musculus) (UniProt Q9QUQ5); assay: inhibitors of mouse TRPC4 channel, confirmation, cell-based, Fluo4, HEK293 TRPC4beta/mu-opioid (AID 2636;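 active = calcium signal cut by more than 3 SD below the full-agonist control yet still positive, in both repeats and the earlier primary screen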); conditions: DAMGO, Fluo4 calcium flux, at 10 µM; active compounds read high
[6] = biological target: Short transient receptor potential channel 4 (Mus musculus) (UniProt Q9QUQ5); assay: inhibitors of mouse TRPC4 channel, confirmation, cell-based, second round, Fluo4, HEK293 TRPC4beta/mu-opioid, 1 µM (AID 2637;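 active = calcium signal ratio cut to more than 3 SD under the fully stimulated control mean yet still positive, in both repeats and the primary screen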); conditions: Fluo4 calcium flux, DAMGO, at 1 µM; active compounds read high
[7] = biological target: Short transient receptor potential channel 4 (Mus musculus) (UniProt Q9QUQ5); assay: mouse TRPC4 channel activators, dose response, cell-based, HEK293 TRPC4/mu-opioid, Fluo-4 calcium (AID 434937;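 active = primary screen activator hit with a dose response curve and TRPC4 channel activation at any tested dose; inactive = no activation, no dose response, or not a primary hit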)
[8] = biological target: Short transient receptor potential channel 4 (Mus musculus) (UniProt Q9QUQ5); assay: mouse TRPC4 channel inhibitors, dose response, cell-based, HEK293 TRPC4/mu-opioid, Fluo-4 calcium (AID 434942;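 active = primary screen inhibitor hit that blocks the TRPC4 channel at some tested dose, yielding a dose curve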)
[9] = biological target: Short transient receptor potential channel 6 (Mus musculus) (UniProt Q61143); assay: inhibition of mouse TRPC6 channel, confirmation, selectivity assay for TRPC4 inhibitor project, cell-based, HEK293, membrane potential dye, duplicate (AID 434948;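 active = active in primary screen and both duplicates, each dropping signal beyond three positive-control SD with fluorescence still positive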); conditions: HEK293 TRPC6, membrane potential dye fluorescence, at 10 µM, stimulated with maximal-effect acetylcholine; active compounds read high
[10] = biological target: Short transient receptor potential channel 6 (Mus musculus) (UniProt Q61143); assay: activation of mouse TRPC6 channel, confirmation, selectivity assay for TRPC4 activator project, cell-based, HEK293, membrane potential dye, duplicate (AID 434950;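 active = membrane potential signal rise above negative control mean plus 3 SD in both duplicates, also active in the earlier TRPC4 screen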;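 for activation: 0% = buffer only wells and 100% = acetylcholine maximal-effect wells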); conditions: HEK293 TRPC6, membrane potential fluorescence, at 10 µM; active compounds read high
[11] = biological target: Short transient receptor potential channel 6 (Mus musculus) (UniProt Q61143); assay: TRPC6 potentiation by TRPC4 potentiator hits, confirmation, selectivity assay for TRPC4 potentiator project, HEK293 cells, membrane potential dye, duplicate (AID 434952;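 active = compound raising the membrane signal above positive-control mean plus 3 SD in both repeats, and a primary screen hit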); conditions: HEK293 TRPC6, membrane potential dye fluorescence, at 10 µM, maximal acetylcholine added after compound; active compounds read high
[12] = biological target: Short transient receptor potential channel 4 (Mus musculus) (UniProt Q9QUQ5); assay: calcium flux activators in TRPC4/5HT1a cells, counter-screen for TRPC4 activator project, cell-based, second counter screen, HEK293 TRPC4/5HT1a, Fluo-4 (AID 434977;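 active = calcium signal rise above buffer-control mean plus 5 SD in both duplicates, and also a hit in the primary screen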;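 for activation: plate controls were assay buffer for no effect and maximal serotonin response for full effect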); conditions: Fluo-4 calcium flux, at 10 µM; active compounds read high
[13] = calcium flux inhibitors in TRPC4/5HT1a cells, confirmation, counter-screen for TRPC4 inhibitor project, cell-based, second counter screen, HEK293 TRPC4/5HT1a, Fluo-4 (AID 434978;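 active = primary screen active whose calcium signal fell more than 3 SD beyond the full-serotonin control mean in both duplicate plates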;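 for outcome: serotonin given first at submaximal then at maximal dose after compound preincubation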); conditions: Fluo-4 calcium flux, at 10 µM, serotonin added to trigger calcium flux; active compounds read high
[14] = test system: TRPC4 (mouse), co-expressed with 5HT1a in HEK293; assay: calcium flux potentiators in TRPC4/5HT1a cells, confirmation, counter-screen for TRPC4 potentiator project, cell-based, second counter screen, HEK293 TRPC4/5HT1a, Fluo-4 (AID 434979;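 active = signal rise over 3 SD above mean of control wells given weak agonist, in both repeats and first screen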); conditions: Fluo-4 calcium flux, at 10 µM, serotonin added at its EC20 dose; active compounds read high
[15] = calcium flux activation in mu-opioid HEK293 cells, confirmation, counter-screen for TRPC4 activator project, cell-based, HEK293 mu-opioid receptor line (AID 449723); conditions: Fluo-4 calcium fluorescence, at 10 µM; active compounds read high;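 note: counter screen cells carry the mu-opioid receptor alone and lack TRPC4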
[16] = calcium flux enhancement in mu-opioid HEK293 cells, confirmation, counter-screen for TRPC4 allosteric potentiator project, cell-based, HEK293 mu-opioid receptor line (AID 449724;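 active = calcium signal rise more than 3 SD above the low-dose agonist control mean, in both duplicate plates and the primary screen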); conditions: Fluo-4 calcium flux, at 10 µM, compound added before EC20 DAMGO stimulus; active compounds read high
[17] = biological target: Short transient receptor potential channel 4 (Mus musculus) (UniProt Q9QUQ5); assay: TRPC4 positive allosteric modulators, dose response, cell-based, HEK293 TRPC4/mu-opioid, Fluo-4 calcium, EC20 DAMGO (AID 434941;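 active = earlier screen potentiator hit that boosts the TRPC4 ion channel at some dose, with a dose response; inactive = no potentiation, no dose response, or not a prior hit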;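 note: calcium entry triggered by an EC20 dose of DAMGO at the co-expressed mu-opioid receptor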)
[18] = thallium flux activation in parental CHO cells, counter-screen for KCNQ1 potentiator project (AID 493006;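 active = duplicate-averaged activation above buffer control mean plus 5 SD of those controls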;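 for activation: fluorescence ratio of max minus min over baseline after K+ and Tl+ depolarization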); conditions: parental CHO-K1 cells, FluxOR thallium flux, at 10 µM; active compounds read high
[19] = biological target: Potassium voltage-gated channel subfamily KQT member 1 (Homo sapiens) (UniProt P51787); assay: KCNQ1 potassium channel potentiators, confirmation, FluxOR thallium flux, CHO cells, duplicates (AID 493007;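 active = potentiation averaged over duplicate wells exceeding buffer-only control mean by more than 3 SD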;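 for outcome: cells depolarized by a potassium plus thallium sulfate stimulus after compound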;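 for potentiation: 0% = buffer-only wells and 100% = R-L3 activator control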); conditions: KCNQ1 cell line, FluxOR thallium flux fluorescence, at 10 µM; active compounds read high, % of reference activator effect, buffer zero
[20] = biological target: Potassium voltage-gated channel subfamily KQT member 2 (Rattus norvegicus) (UniProt O88943); assay: rat KCNQ2 channel potentiation, selectivity assay for KCNQ1 potentiator project, KCNQ2-CHO-K1 cells (AID 493009;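 active = mean duplicate potentiation above the buffer control mean plus 5 SD of buffer wells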;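 note: assay conditions were tuned for KCNQ1 rather than KCNQ2 modulators; signal is max minus min fluorescence divided by baseline after thallium stimulus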); conditions: FluxOR thallium flux fluorescence, at 10 µM; active compounds read high, scaled: buffer 0, activator control 100
Potassium voltage-gated channel subfamily KQT member 2 (Rattus norvegicus), sequence (O88943 whole entry, looked up): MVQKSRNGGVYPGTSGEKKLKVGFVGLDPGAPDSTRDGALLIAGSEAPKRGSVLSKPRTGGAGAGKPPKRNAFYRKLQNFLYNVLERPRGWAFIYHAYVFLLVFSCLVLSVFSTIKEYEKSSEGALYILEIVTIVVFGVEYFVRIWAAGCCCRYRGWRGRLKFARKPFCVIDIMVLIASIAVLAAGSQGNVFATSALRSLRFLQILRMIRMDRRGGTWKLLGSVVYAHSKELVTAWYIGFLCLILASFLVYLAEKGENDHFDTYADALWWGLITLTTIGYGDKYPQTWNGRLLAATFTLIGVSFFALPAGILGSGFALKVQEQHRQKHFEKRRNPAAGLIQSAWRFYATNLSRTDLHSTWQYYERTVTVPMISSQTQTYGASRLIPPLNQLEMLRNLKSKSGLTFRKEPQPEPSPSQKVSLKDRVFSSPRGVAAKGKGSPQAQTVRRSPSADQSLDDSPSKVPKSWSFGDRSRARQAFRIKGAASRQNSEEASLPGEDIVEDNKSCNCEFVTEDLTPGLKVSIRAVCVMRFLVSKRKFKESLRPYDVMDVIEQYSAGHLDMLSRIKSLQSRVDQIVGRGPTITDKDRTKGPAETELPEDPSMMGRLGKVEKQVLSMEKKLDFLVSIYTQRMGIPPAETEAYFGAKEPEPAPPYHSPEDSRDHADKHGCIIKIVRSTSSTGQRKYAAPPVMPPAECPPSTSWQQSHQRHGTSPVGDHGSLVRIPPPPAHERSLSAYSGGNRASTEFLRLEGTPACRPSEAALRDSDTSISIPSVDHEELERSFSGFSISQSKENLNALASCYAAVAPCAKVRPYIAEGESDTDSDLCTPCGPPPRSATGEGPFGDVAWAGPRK

Short transient receptor potential channel 4 (Mus musculus), sequence (Q9QUQ5 whole entry, looked up): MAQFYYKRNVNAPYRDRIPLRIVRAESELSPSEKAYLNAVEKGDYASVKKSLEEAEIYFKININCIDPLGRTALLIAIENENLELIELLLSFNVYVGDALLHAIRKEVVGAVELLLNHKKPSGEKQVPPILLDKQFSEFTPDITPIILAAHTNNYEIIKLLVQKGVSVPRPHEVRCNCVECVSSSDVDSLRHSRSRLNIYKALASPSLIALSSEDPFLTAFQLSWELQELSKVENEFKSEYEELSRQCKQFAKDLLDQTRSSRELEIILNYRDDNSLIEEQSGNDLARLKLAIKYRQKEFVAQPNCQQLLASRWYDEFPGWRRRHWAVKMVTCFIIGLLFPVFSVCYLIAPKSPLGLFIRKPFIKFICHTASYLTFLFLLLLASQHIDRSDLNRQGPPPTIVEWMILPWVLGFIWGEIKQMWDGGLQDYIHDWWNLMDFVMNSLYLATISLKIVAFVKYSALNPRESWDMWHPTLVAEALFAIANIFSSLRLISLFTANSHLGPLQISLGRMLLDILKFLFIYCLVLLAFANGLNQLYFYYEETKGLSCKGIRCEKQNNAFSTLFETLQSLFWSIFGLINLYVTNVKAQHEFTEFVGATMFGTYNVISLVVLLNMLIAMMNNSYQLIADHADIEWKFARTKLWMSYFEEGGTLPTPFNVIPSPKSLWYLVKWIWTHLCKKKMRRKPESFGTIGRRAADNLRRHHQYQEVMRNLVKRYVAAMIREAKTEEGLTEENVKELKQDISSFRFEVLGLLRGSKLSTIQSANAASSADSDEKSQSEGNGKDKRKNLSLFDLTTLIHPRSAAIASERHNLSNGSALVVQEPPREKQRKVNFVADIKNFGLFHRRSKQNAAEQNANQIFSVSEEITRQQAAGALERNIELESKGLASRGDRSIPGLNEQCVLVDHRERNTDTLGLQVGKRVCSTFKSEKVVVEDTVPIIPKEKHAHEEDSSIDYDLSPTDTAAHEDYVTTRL
Short transient receptor potential channel 6 (Mus musculus), sequence (Q61143 whole entry, looked up): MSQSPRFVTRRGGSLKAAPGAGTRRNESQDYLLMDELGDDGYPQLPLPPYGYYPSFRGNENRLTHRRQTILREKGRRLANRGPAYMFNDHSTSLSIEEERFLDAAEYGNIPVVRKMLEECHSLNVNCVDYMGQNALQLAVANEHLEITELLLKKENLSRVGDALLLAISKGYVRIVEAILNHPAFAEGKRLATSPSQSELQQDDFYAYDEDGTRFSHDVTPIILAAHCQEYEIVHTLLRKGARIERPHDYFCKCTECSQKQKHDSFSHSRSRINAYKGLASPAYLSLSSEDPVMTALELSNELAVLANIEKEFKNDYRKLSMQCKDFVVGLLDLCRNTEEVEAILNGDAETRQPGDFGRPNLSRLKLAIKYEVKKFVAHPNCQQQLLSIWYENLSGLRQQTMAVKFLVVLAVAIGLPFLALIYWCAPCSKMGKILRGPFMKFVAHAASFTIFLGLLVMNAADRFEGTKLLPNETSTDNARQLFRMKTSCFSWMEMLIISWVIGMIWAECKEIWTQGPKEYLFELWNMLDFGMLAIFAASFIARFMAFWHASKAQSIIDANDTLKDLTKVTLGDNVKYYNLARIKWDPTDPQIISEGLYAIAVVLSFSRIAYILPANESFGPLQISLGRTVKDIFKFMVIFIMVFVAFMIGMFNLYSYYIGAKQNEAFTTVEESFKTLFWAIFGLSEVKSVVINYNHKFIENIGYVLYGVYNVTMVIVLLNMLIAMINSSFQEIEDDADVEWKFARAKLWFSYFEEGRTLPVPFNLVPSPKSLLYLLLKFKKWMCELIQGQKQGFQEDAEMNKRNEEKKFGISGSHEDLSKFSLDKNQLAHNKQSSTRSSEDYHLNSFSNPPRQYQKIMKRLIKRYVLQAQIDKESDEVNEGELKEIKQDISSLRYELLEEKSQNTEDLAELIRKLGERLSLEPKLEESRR
Potassium voltage-gated channel subfamily KQT member 1 (Homo sapiens), sequence (P51787 whole entry, looked up): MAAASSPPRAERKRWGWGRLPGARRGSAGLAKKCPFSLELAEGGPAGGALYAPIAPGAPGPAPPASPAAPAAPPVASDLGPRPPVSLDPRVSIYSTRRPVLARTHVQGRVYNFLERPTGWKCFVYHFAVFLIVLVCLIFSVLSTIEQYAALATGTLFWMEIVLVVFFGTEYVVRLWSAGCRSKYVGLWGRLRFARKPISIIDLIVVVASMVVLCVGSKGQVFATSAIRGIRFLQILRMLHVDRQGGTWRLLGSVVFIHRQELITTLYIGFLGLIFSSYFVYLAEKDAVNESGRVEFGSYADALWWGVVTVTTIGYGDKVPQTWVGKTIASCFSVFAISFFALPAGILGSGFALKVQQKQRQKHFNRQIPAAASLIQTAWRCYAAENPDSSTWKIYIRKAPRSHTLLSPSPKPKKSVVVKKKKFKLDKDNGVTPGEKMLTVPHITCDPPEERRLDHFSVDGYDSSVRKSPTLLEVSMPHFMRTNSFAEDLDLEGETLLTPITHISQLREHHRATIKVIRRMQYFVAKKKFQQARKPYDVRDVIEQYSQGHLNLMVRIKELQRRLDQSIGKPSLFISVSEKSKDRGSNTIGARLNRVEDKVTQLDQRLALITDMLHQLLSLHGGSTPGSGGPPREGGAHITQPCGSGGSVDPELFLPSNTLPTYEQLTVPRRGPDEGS

Cc1cccc(Cn2c(N3CCN(c4ccccc4)CC3)nc3c2c(=O)n(C)c(=O)n3C)c1
active: potentiation [4] 71% | potentiation [14] 59.2%
inactive: outcome [1] | outcome [2] | outcome [3] | outcome [5] | outcome [6] | outcome [7] | outcome [8] | outcome [9] | outcome [10] | outcome [11] | outcome [12] | outcome [13] | outcome [15] | outcome [16]

CC1=C(C(=O)NCc2ccccc2)C(c2cc(Br)cc(Br)c2OC(C)C)NC(=O)N1 (centres undefined)
inactive: outcome [1] | outcome [2] | outcome [3] | outcome [5] | outcome [6] | outcome [7] | outcome [8] | outcome [9] | outcome [10] | outcome [11] | outcome [12] | outcome [13] | outcome [15] | outcome [16]
active: potentiation [4] 28% | potentiation [14] 11.7%

S=c1[nH]nc(-c2cc3c(s2)-c2ccccc2CC3)o1
active: inhibition [5] 97% | inhibition [13] 32.1% | activation [18] 810% | potentiation [19] 241% | potentiation [20] 809%
inactive: outcome [1] | outcome [2] | outcome [3] | outcome [4] | outcome [6] | outcome [7] | outcome [17] | outcome [9] | outcome [10] | outcome [11] | outcome [12] | outcome [14] | outcome [15] | outcome [16]

O=C(NCc1ccccc1)C1=C[C@H](c2ccc(Br)cc2)C[C@H](OCc2ccc(CO)cc2)O1
active: potentiation [4] 35% | potentiation [14] 97.6%
inactive: outcome [1] | outcome [2] | outcome [3] | outcome [5] | outcome [6] | outcome [7] | outcome [8] | outcome [9] | outcome [10] | outcome [11] | outcome [12] | outcome [13] | outcome [15] | outcome [16]

CC1=NN(c2ccccc2)C(=O)/C1=C/c1c(O)n(-c2ccc(F)c(Cl)c2)[nH]c1=O
inactive: outcome [1] | outcome [2] | outcome [3] | outcome [4] | outcome [6] | outcome [7] | outcome [17] | outcome [9] | outcome [10] | outcome [11] | outcome [12] | outcome [14] | outcome [15] | outcome [16] | outcome [18] | outcome [19] | outcome [20]
active: inhibition [5] 97% | inhibition [13] 17.1%

O=[N+]([O-])c1cc(C(F)(F)F)ccc1NC1CCN(Cc2ccccc2)C1 (centres undefined)
active: potentiation [14] 23.9%
inactive: outcome [1] | outcome [2] | outcome [3] | outcome [4] | outcome [5] | outcome [6] | outcome [7] | outcome [8] | outcome [9] | outcome [10] | outcome [11] | outcome [12] | outcome [13] | outcome [15] | outcome [16]

O=C(NCc1ccccc1)C1=C[C@H](c2ccc(C(F)(F)F)cc2)C[C@H](OCc2ccc(CO)cc2)O1
inactive: outcome [1] | outcome [2] | outcome [3] | outcome [5] | outcome [6] | outcome [7] | outcome [8] | outcome [9] | outcome [10] | outcome [11] | outcome [12] | outcome [13] | outcome [15] | outcome [16]
active: potentiation [4] 51% | potentiation [14] 111%

O=[N+]([O-])c1ccc(/C=N/Nc2nc(N3CCCCC3)nc(N3CCCCC3)n2)o1
active: potentiation [4] 21% | potentiation [14] 59.2%
inactive: outcome [1] | outcome [2] | outcome [3] | outcome [5] | outcome [6] | outcome [7] | outcome [8] | outcome [9] | outcome [10] | outcome [11] | outcome [12] | outcome [13] | outcome [15] | outcome [16]

Cc1ccc(S(=O)(=O)/N=C2/NC(=O)/C(=C\c3cc(Br)cc(Br)c3O)S2)cc1
inactive: outcome [1] | outcome [2] | outcome [3] | outcome [5] | outcome [6] | outcome [17] | outcome [8] | outcome [9] | outcome [11] | outcome [13]
active: potentiation [4] 35% | activation [10] 447% | activation [12] 45.6% | potentiation [14] 9.14% | activation [15] 60.8% | activation [16] 600%

Cc1cccc(/C=N/NC(=O)c2cc(Br)ccc2O)n1
active: potentiation [3] 24% | potentiation [4] 46% | potentiation [14] 100% | activation [18] 140% | potentiation [19] 48% | potentiation [20] 182%
inactive: outcome [1] | outcome [2] | outcome [5] | outcome [6] | outcome [7] | outcome [8] | outcome [9] | outcome [10] | outcome [11] | outcome [12] | outcome [13] | outcome [15] | outcome [16]

CN(C)CCNc1ccc(Cl)cc1[N+](=O)[O-]
inactive: outcome [1] | outcome [2] | outcome [3] | outcome [4] | outcome [5] | outcome [6] | outcome [7] | outcome [8] | outcome [9] | outcome [10] | outcome [11] | outcome [12] | outcome [13] | outcome [15] | outcome [16]
active: potentiation [14] 8.91%

CC1CCN(c2nc(Cl)nc(Nc3ccc([N+](=O)[O-])cc3)n2)CC1
inactive: outcome [1] | outcome [2] | outcome [3] | outcome [5] | outcome [6] | outcome [7] | outcome [8] | outcome [9] | outcome [10] | outcome [11] | outcome [12] | outcome [13] | outcome [15] | outcome [16]
active: potentiation [4] 15% | potentiation [14] 66%

Cc1cccc(C(=O)NC(=S)NNC(=O)Cc2ccccc2)c1
inactive: outcome [2] | outcome [3] | outcome [4] | outcome [5] | outcome [6] | outcome [17] | outcome [8] | outcome [9] | outcome [11] | outcome [13] | outcome [14] | outcome [16]
active: activation [1] 238% | activation [10] 32.5% | activation [12] 133% | activation [15] 44.1%

Cc1ccc(Cl)cc1N1CCN(C(=O)c2cccc3c(=O)c(C)c(-c4ccccc4)oc23)CC1
active: potentiation [14] 21.8%
inactive: outcome [1] | outcome [2] | outcome [3] | outcome [4] | outcome [5] | outcome [6] | outcome [7] | outcome [8] | outcome [9] | outcome [10] | outcome [11] | outcome [12] | outcome [13] | outcome [15] | outcome [16]

CCOC(=O)C1(Cc2ccccc2)CCN(Cc2cccn2-c2cccnc2)CC1
inactive: outcome [2] | outcome [3] | outcome [4] | outcome [5] | outcome [6] | outcome [17] | outcome [8] | outcome [9] | outcome [11] | outcome [12] | outcome [13] | outcome [14] | outcome [15] | outcome [16]
active: activation [1] 55% | activation [10] 89%

Reference: PubChem BioAssay
